Shiga inhibitor – inhibitors of Shiga toxin in Vero cells; inhibition, % at 38.7 µM; actives 9.2% (n = 290,000); Vero cells, Shiga toxin protein synthesis inhibition reporter; in the data active = inhibition mostly above about 28%, no sharp cut-off; inactive = mostly below about 43%; also: 0% is about no effect
Pf growth 96h – inhibits malaria parasite growth, 96 h. P. falciparum luciferase reporter growth, 96 h. Potency, µM (titrated, usually from 28.7 µM), for the others: at the top dose activity change, negative = inhibition, most hits filed as inhibitors. actives 6.9% (n = 320,000); also: potency is read from the fitted curve at half-maximal effect; % is scaled to controls: 0 for no effect and ±100 for the full control effect
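Erythrocytes infected with luciferase-expressing P. falciparum were dispensed at 2% hematocrit and 0.05% parasitemia (final), then incubated with compounds 96 hours at 37 C in 5% CO2. Luminescence after detection reagent addition reported growth.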
Pf growth 48h – P. falciparum growth inhibition at 48 hours (one generation) | P. falciparum luciferase growth in erythrocytes, 48 h | Potency, µM (highest dose often 28.7 µM), without a hit: at the highest dose activity change, negative = inhibition, most hits filed as inhibitors | actives 5.9% (n = 310,000); also: potency is read from the fitted curve at half-maximal effect; % is scaled to controls: 0 for no effect and ±100 for the full control effect
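A one-generation exposure of luciferase-tagged malaria parasites in RPMI 1640/Albumax erythrocyte culture, 37 C and 5% CO2. Inhibition is inferred from decreased luminescence after adding detection reagent.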
Cycloheximide cs – counter-screen for Shiga toxin inhibitors: cycloheximide protein synthesis inhibition. max response, %. cell reporter, cycloheximide protein synthesis inhibition counterscreen. actives 12% (n = 300,000); in the data active = max response mostly above about 13%, no sharp cut-off; inactive = mostly below about 14%; also: read at 38.3 µM for the half of the compounds with a filed dose; 0% is about no effect
AMA1-RON2 inh – AMA1-RON2 (P. falciparum) interaction inhibition; AlphaScreen AMA1-biotinylated RON2 peptide binding; Potency, µM (top dose mostly 58.2 µM), inactives show at the top dose activity change, negative = inhibition, actives largely listed as inhibitors; actives 0.2% (n = 360,000);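 also: potency is read from the fitted curve at half-maximal effect; 0% = vehicle wells and -100% = peptide control; nearly all actives have a fitted effect of over 45% in size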
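AMA1 (3D7) with his tag at 25 nM final met compounds first, then biotinylated RON2 peptide at 25 nM; detection used donor plus acceptor beads, 10 µg/mL apiece, read by AlphaScreen after 30 min at room temperature.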
SARS PLP yeast – inhibitors of SARS-CoV papain-like protease in yeast | Potency, µM (highest dose often 32.9 µM), inactives show at the top dose activity, positive = growth rescue, usual class: activators | actives 0.19% (n = 330,000) | S. cerevisiae expressing SARS-CoV PLpro, growth rescue | AID 485353; calls by dose curve; also: potency is read from the fitted curve at half-maximal effect; 0% is about no effect; nearly all actives have a fitted effect of over 55% in size
Numbers without * were called inactive; i = inactive; ? = inconclusive; . = no result shown; [ ] = remark or other dose. A selection: hits, their analogues and other compounds. The true share with any hit is near 19%. Unless noted, calls follow the shape of the dose curve; as a rule, active = well fitted curve in the direction sought with a large enough effect; inconclusive = small, poorly fitted or top-dose-only effect, or another doubt; inactive = no such curve, though single readings can be large; an effect the other way counts as inactive or inconclusive.

SMILES	Shiga inhibitor	Pf growth 96h	Pf growth 48h	Cycloheximide cs	AMA1-RON2 inh	SARS PLP yeast
COc1cc(C(=O)Nc2ccc(NC(=O)C(C)C)nc2)cc(OC)c1OC	-16	0%	?	-6	-1%	-1%
O=C(Nc1nnc([C@H]2C[C@H](O)[C@@H](CO)O2)s1)NC1CCCCC1	.	.	.	.	4%	.
O=C(Nc1ccc2[nH]ncc2c1)c1ccccc1Br	22	?	36%	18*	-24%	2%
CCOc1ccc(CNC(c2ccccc2)c2ccccc2)cc1	12	-71%	-14%	-2	51%	-2%
c1ccc(C2Nc3ccccc3C3OCCCC23)cc1 (stereo not drawn)	-17	?	8%	-3	?	-23%
CC(=O)Nc1ccc2[nH]c3ccccc3c2c1	-2	31%	33%	-2	-6%	-7%
CCC(=O)Nc1ccc(NC(=O)c2cccc(OC)c2)nc1	24*	-8%	392%	23*	-13%	-9%
CCc1ccc(NC(=O)[C@H](C)NC(=O)C2CCN(C(=O)[C@@H](N)Cc3ccccc3)CC2)cc1	23*	61%	26%	16*	0%	1%
COCCNC(=S)NC(=O)c1ccc(C(C)(C)C)cc1	96*	?	35%[5.75 µM]	59*	27%	0%
COc1ccc(CN(CCN)C2CC(C)N(C)CC2C)cc1 (stereo not drawn)	-5	?	?	2	-9%	3%
Cc1cccc(NC(=O)Oc2ccc(Cl)c3cccnc23)c1	.	.	.	.	0%	.
CCC(=O)Nc1ccc2c(c1)ncn2-c1ccc(C)cc1	96*	?	139%	36*	0%	0%
CCCCOc1cccc2c(=O)n(CC(=O)Nc3ccc4c(c3)OCCO4)ccc12	.	.	.	.	-4%	.
Cc1c(C)c2ccc(OC(C)C(=O)NCCCN3CCOCC3)c(C)c2oc1=O (stereo not drawn)	2	33%	7%	-2	-4%	1%
Cc1nc(-c2cccc(NC(=O)COc3ccc(Cl)cc3)c2)cs1	16	1%	12%	10	-12%	-3%
COc1ccc2cc3cc(C(=O)N4CCCCC4C)oc3nc2c1 (stereo not drawn)	64*	?	-4%	34*	10%	?
O=C(C1=C[C@H](c2csc3ccccc23)C[C@H](OCc2ccc(CO)cc2)O1)N1CCN(Cc2ccc3c(c2)OCO3)CC1	-22	4.1µM*	?	-3	-25%	-1%
O=C(N/N=C/c1sc(N2CCOCC2)nc1-c1ccccc1)c1ccccc1O	10	1.9µM*	5.2µM*	6	70%	28%
O=C(c1cccc2ccccc12)C1CCCN(C(=O)c2ccc(N3CCOCC3)cc2)C1 (stereo not drawn)	41	-1%	?	22	-10%	-1%
COc1ccc(NS(=O)(=O)c2ccc3oc(=O)c4[nH]c(=O)c(=O)n(C)c4c3c2)cc1	1	11%	36%	1	89%	-1%
CCOC(=O)N1CCC(N2Cc3cccc(C(=O)Nc4ccc(CC)cc4)c3C2=O)CC1	18	47%	.	-2	-5%	1%
CCOC(=O)CC(=O)CSc1ccc2nnc(-c3cccc(F)c3)n2n1	-32	7%	7.4µM*	-2	8%	-6%
Cc1ccc(NC(=O)c2ccc3nc(N4CCOCC4)sc3c2)c(Cl)c1	4	-11%	44%	16*	-1%	2%
CC(C)CNC(=O)c1ccccc1Oc1ccccc1	-6	15µM*	.	-5	2%	5%
CN(C(=O)c1cccc(NC(=O)Cc2ccc(NC(=O)C3CCN(C(=O)C4CC4)CC3)cc2)c1)C1CCC1	.	.	.	.	-1%	.
CC(C)C(=O)Nc1nnc(CCc2ccccc2)s1	30	3%	-3%[0.00184 µM]	19*	11%	-2%
Cc1cccc(NC(=O)Nc2ccc(C)cc2Br)c1	61*	-24%	103%	32*	23%	-3%
Cc1c(NC(=O)c2n[nH]c(=O)c3ccccc23)c(=O)n(-c2ccccc2)n1C	-10	2%[5.75 µM]	3%	1	-10%	1%
COc1ccc(CCNC(=O)c2ccc(S(=O)(=O)N3CCCCC3)cc2)cc1	.	?	?	.	9%	0%
COc1ccc(OC)c(CNC(=O)c2nn(C)c3c2CS(=O)(=O)c2ccccc2-3)c1	-10	3%	-12%	-1	-16%	9%
